Drawing on PubChem BioAssay, this text covers inhibition for 72 compounds.

Values joined by “and” are separate entries in the source; they are usually repeats but may differ in a detail not shown here. Equal values may be shown once. Values without a mark were called inactive. Active and inactive are the calls of the source.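 The calls were made as follows: active = inhibition at or above 50% relative to wild type and mutant plate controls; inactive = inhibition below 50%.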

The experiment in a line: inhibitors of Chlamydomonas gravitaxis, primary screen, whole organism, Chlamydomonas reinhardtii, WT vs cilia-less mutant, absorbance, 96-well (AID 463189).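 Also: 0% = wild type cc124 cells in DMSO and 100% = ciliumless bld1 mutant cells.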 Particulars: OD600 absorbance, 2 days, at 10 µM, hits give high values.

Turning to `NC(=O)COc1c(F)cc(SCCNS(=O)(=O)c2ccccc2)cc1F`, the inhibition (commonly the relative decrease from the control value, in per cent) is 4.45%.
As for `NCC(O)c1ccc(O)cc1` (configuration not stated), the inhibition was 5.37%.
Next, `Cc1sc2ccccc2c1CC1=NCCN1`: 20.7%.
`C=CCN1CCC2(C)c3cc(O)ccc3CC1C2C` (configuration not stated): the inhibition was 0.366%.
Next, `CN1C[C@@H](CS(=O)(=O)N(C)C)C[C@@H]2c3cccc4c3c(cn4C)C[C@H]21`: 4.5%.
In the case of `CCCN1CC[C@@H]2c3cc(O)ccc3CC[C@@H]21`, the inhibition is -3.65%.
In the case of `CCCN1CCC[C@@H]2Cc3nc(N)ncc3C[C@H]21` it was 4.12%.
In the case of `C[N+](C)(C)CC#CCN1CCCC1=O` it was -6.29%.
In the case of `COc1ccc2[nH]c3c(c2c1)CCNC3` it was -4.14%; in that of `C[Se]C[C@H](N)C(=O)O`, 1.72%; in that of `C#CCN(C)[C@@H](C)Cc1ccccc1`, 7.92%.
As to `NCCc1c[nH]c2ccccc12`, the inhibition was 2.92%.
As for `C[C@]12CCC3C(CC[C@H]4C[C@H](O)CC[C@]34C)C1CC[C@@H]2C(=O)CO` (some centres not stated), the inhibition was 4.52%.
Next, `NC(CCCCCP(=O)(O)O)C(=O)O` (configuration not stated): -3.46%; `O=C(O)c1nn(Cc2ccc(Cl)cc2Cl)c2ccccc12`: -0.768%.
Take `NN=C(N)N`: the inhibition is 15.6% and 6.1%.
Next, `CC(N)c1cccc(Cl)c1Cl` (configuration not stated): -4.86%; `CCCN(CCC)[C@@H]1CCc2c(F)ccc(O)c2C1`: -5.24%; `C[N+]1(C)C2CCC1CC(OC(=O)c1c[nH]c3ccccc13)C2` (configuration not stated): 8.92%.
Next, `C[C@]12CC[C@H](O)CC1=CC[C@@H]1[C@@H]2CC[C@]2(C)C(=O)CC[C@@H]12`: -2.3%.
In the case of `Cc1c(C(=O)c2cccc3ccccc23)c2cccc3c2n1[C@H](CN1CCOCC1)CO3` it was 9.81%; in that of `CCCN1CCC[C@@H]2Cc3[nH]ncc3C[C@H]21`, 1.82% and 2.66%.
As to `Clc1ccc(C(c2ccc(Cl)cc2)n2cc[n+](CC(OCc3ccc(Cl)cc3Cl)c3ccc(Cl)cc3Cl)c2)cc1` (configuration not stated), the inhibition is 133% (active).
In the case of `N#CC(C#N)=Cc1ccc(O)c(O)c1` it was 1.54%; in that of `CCCn1c(=O)c2[nH]c(C3CCCC3)nc2n(CCCOC(=O)c2ccc(S(=O)(=O)F)cc2)c1=O`, 0.089%; in that of `c1ccc2sc(C3(N4CCCCC4)CCCCC3)cc2c1`, -0.941%.
Next, `C[C@@H]1O[C@H](C[N+](C)(C)C)C[C@H]1O`: 3.38%.
Turning to `CC(C)(C)NCC(O)c1ccccc1Cl` (configuration not stated), the inhibition was 8.05%.
On to `NC(=O)c1cc(N2CC2)c([N+](=O)[O-])cc1[N+](=O)[O-]`, for which the inhibition is -4%.
With `CC(C)(C)c1o[nH]c(=O)c1CC(N)C(=O)O` (configuration not stated), the inhibition was 0.571%.
Next, `C[N+]1(C)CCC(OC(=O)C(c2ccccc2)c2ccccc2)CC1`: -7.08%; `CCN1C[C@]2(C)CC[C@H](O)[C@@]34C5C[C@@H]6[C@@H](OC)C[C@@](O)(C5[C@H]6O)[C@@H](CC23)C14` (some centres not stated): 7.34%; `CC1OC1P(=O)(O)O` (configuration not stated): 0.291%.
In the case of `O=c1[nH]oc2c1CCNC2`, the inhibition is 1.51%.
Turning to `O=C(O)[C@@H]1CCN1`, the inhibition is 2.04%.
Next, `C=CCN1C[C@@H](C)N([C@H](c2ccc(C(=O)N(CC)CC)cc2)c2cccc(OC)c2)C[C@@H]1C`: -6.39%; `CC(C)(O)[C@@H]1[C@H]2OC(=O)[C@@H]1[C@]1(O)C[C@H]3O[C@]34C(=O)O[C@H]2[C@]14C` (tested in a mixture with another compound): -1.93%; `CN(N=O)c1cc(O)ccc1O`: 2.32%.
Next, `Clc1ccc(N2CC3CCC(C2)N3)nn1`: 1.03%.
As for `COc1ccc2c(c1)C13CCCCC1C(C2)N(C)CC3` (configuration not stated), the inhibition is 6.06%.
In the case of `CP(=O)(O)C1=CCNCC1` it was 10%.
Next, `COc1ccc(-n2nc(C(F)(F)F)cc2-c2ccc(Cl)cc2)cc1`: -10.1%; `CN(C(=O)Cc1ccc(Cl)c(Cl)c1)C(CN1CCCC1)c1cccc(OCC(=O)O)c1` (configuration not stated): 4.68%; `CC(=O)NBr`: 10%.
Consider `CCN(CCCl)Cc1ccccc1Br`, for which the inhibition is 6.59%.
In the case of `CCn1cc(C(=O)O)c(=O)c2ccc(C)nc21` it was -5.13% and 33.3%.
Next, `c1ccc2c(N3CCNCC3)cccc2c1`: 5.44%.
As for `O=C1C=CC(=O)C=C1`, the inhibition was -11.2%.
In the case of `Oc1ccc2c3c1O[C@H]1[C@@H](O)CC[C@@]4(O)C(C2)N(CC2CCC2)CCC314` (some centres not stated) it was 3.28%.
On to `CC(C)CC(NP(=O)(O)O[C@@H]1O[C@@H](C)[C@H](O)[C@@H](O)[C@H]1O)C(=O)NC(Cc1c[nH]c2ccccc12)C(=O)O` (some centres not stated), for which the inhibition is 5.76%.
Regarding `COc1ccc2c(c[n+](C)c3c4cc5c(cc4ccc23)OCO5)c1OC`, the inhibition is 47%.
As to `NCCCP(=O)(O)O`, the inhibition is 13.9%.
In the case of `O=C(Cc1ccc(Cl)c(Cl)c1)N1CCCCC1CN1CCCC1` (configuration not stated), the inhibition is 1.42%.
In the case of `COC[C@H]1OC(=O)c2coc3c2[C@@]1(C)C1=C(C3=O)C2CCC(=O)[C@@]2(C)C[C@H]1OC(C)=O` (some centres not stated) it was 4.09%.
As for `CN1C2CCC1CC(OC(c1ccccc1)c1ccccc1N)C2` (configuration not stated), the inhibition was -4.19%.
In the case of `O=C(O)CC[N+](=O)[O-]` it was 2.51%; in that of `C/C(O)=C(\C#N)C(=O)Nc1cc(Br)ccc1Br`, 2.1%.
As to `C=CCN1CCC2(C)c3cc(O)ccc3CC1[C@@H]2C` (some centres not stated), the inhibition is 4.21%.
Turning to `O=P(O)(O)C(Cl)(Cl)P(=O)(O)O`, the inhibition was 8.57%.
In the case of `CC1=C[C@@H]2c3cccc4[nH]cc(c34)C[C@H]2N(C)C1`, the inhibition is 69.4% (active).
Consider `O=C1CC[C@@]2(O)C3Cc4ccc(O)c5c4C2(CCN3CC2CC2)[C@H]1O5` (some centres not stated), for which the inhibition was -3.7%.
For `CC12CCC3C(CCC4=C(O)C(=O)CCC43C)C1CCC2=O` (configuration not stated), the inhibition was 12.9%.
Next, `CN1C2CCC1CC(OC(c1ccccc1)c1ccc(Cl)cc1)C2` (configuration not stated): 11.8%; `NC(N)=NOCC[C@H](N)C(=O)O`: -0.094%; `COc1cc(CC(C)N)c(OC)cc1I` (configuration not stated): -7.42%.
For the compound `CC(N)C(=O)OC(C)(C)Cc1ccc(Cl)cc1` (configuration not stated), the inhibition is -6.83%.
As for `Cn1cnc(CCN)c1`, the inhibition was 3.08%.
`NNCc1cccc(O)c1`: the inhibition was -4.41%.
For the compound `Ic1ccccc1CNC1C2CCN(CC2)C1C(c1ccccc1)c1ccccc1` (configuration not stated), the inhibition was 75.8% (active).
For the compound `NC(=O)CI`, the inhibition is -0.903%.
Consider `CCCN1CCC[C@@H](c2cccc(C#N)c2)C1`, for which the inhibition is 9.39%.
Next, `C[C@]12CC[C@@H](O)CC1CC[C@@H]1[C@@H]2CC[C@]2(C)C(=O)CC[C@@H]12` (some centres not stated): 0.791%.
